Experimental data taken from PubChem BioAssay AID602399 (Sanford-Burnham Center for Chemical Genomics, 2012).
Among all 360,000 compounds or so, about 2,800 (0.78%) were called active. The sample holds actives, similar compounds and a random draw of the others, so the mix is not that of the screen. Unmarked numbers belong to inactive results. Cut-off read from the data, not from the text of the source: active = inhibition above about 26%; inactive = the rest.

Each compound was assayed on Nicotinate-nucleotide adenylyltransferase NadD (Staphylococcus aureus N315) (assay: S. aureus NadD enzyme activity blockers – biochemical, colorimetric, uHTS, primary screen (AID 602399)). Details: purified NadD enzyme, colorimetric absorbance read-out; at 20 µM; hits give high values.

Compound	inhibition
C/C(=N\NC(=O)CNc1cccc2ccccc12)c1ccc(Br)s1	64.5% (active)
Cc1noc(C)c1S(=O)(=O)N(C)C[C@H]1Oc2ccc(NC(=O)C3CCCCC3)cc2C(=O)N([C@H](C)CO)C[C@@H]1C	-4.63%
O=C(NCc1ccncc1)c1ccc(NS(=O)(=O)c2cccc([N+](=O)[O-])c2)cc1	-1.63%
Cc1ccc(C2CC(c3cccc(Br)c3)n3nc(N)nc3N2)cc1 (stereo not given)	7.54%
C[C@H]1COC(=O)[C@H](CC(=O)OC(C)(C)C)C/C=C\C[C@@H](CC(=O)N[C@H](CO)Cc2ccccc2)C(=O)N1	-1.24%
C=CCN1C(=O)C(Cc2ccc(OCC)cc2)SC1=Nc1ccc(C(=O)O)cc1 (stereo not given)	-1.51%
Cc1c(S(=O)(=O)NCc2ccccc2)c(=O)n(C)c(=O)n1C	-3.14%
COc1cc(C(=O)Nn2c(O)c(C3=c4ccccc4=NC3=O)sc2=S)ccc1O	9.44%
CC/C(=N\NC(=O)c1ccccc1Cl)c1ccc(Br)s1	-6.6%
COc1ccc(Cl)cc1C(=O)NNC(=S)NC(=O)/C=C/c1ccco1	41.2% (active)
O=C1CCCN1C(=O)COc1ccc([N+](=O)[O-])cc1	0.0869%
O=C(CNS(=O)(=O)c1ccc(Br)s1)N1CCN(C(=O)c2ccco2)CC1	-0.302%
Cc1c(CN2CCCCC2)c(O)n(CCO)c(=O)c1C#N	-2.39%
O=C(N/N=C/C=C/c1ccco1)c1cccs1	5.08%
Cc1ccc(-c2ccc(/C=C(\C#N)C(N)=S)o2)c([N+](=O)[O-])c1	-3.57%
CN(C)C(=O)Cn1c(=O)n(S(=O)(=O)c2ccccc2)c2ccccc21	-0.572%
Cc1ccc(/C=C/C(=O)Nc2ccc([N+](=O)[O-])c(NC(=O)/C=C/c3ccc(C)o3)c2)o1	47.9% (active)
O=C1Nc2cc(Cl)c(Cl)cc2N(O)N1c1cc(Cl)cc(Cl)c1	-1.38%
COC(=O)[C@]12CCCCC=C1N(Cc1ccc(Cl)cc1Cl)C(=O)[C@H](CC(=O)NCc1cccc3ccccc13)C2	16.3%
CC(C)C(NC(=O)c1c(F)cccc1F)C(=O)NCc1ccncc1 (stereo not given)	-4.3%
O=C(NCCCn1ccnc1)/C(=C\c1ccccc1F)NC(=O)c1ccccc1	-0.605%
CN(C)c1nc(N)nc(Cn2nnc(-c3ccc(C(F)(F)F)cc3)n2)n1	-3.29%

Compound	inhibition
Cc1ccc(CC2CC(=O)N(c3nc(C)cc(C)n3)C2=O)cc1 (stereo not given)	-0.638%
N#Cc1ccc(CSc2ncccn2)cc1	-1.45%
Cc1ccc(Cn2c(C)nc3c(c2=O)c2nc4ccccc4nc2n3Cc2ccco2)cc1	49% (active)
O=Cc1cn(-c2ccccc2)nc1-c1ccccn1	-0.605%
COc1ccc(-n2c(SCC(=O)Nc3sc4c(c3C#N)CCCC4)nnc2-c2ccc(O)cc2)cc1	33.1% (active)
COc1ccc(CC(=O)Nc2c3c(nn2-c2cccc(Cl)c2)CS(=O)C3)cc1 (stereo not given)	5.19%
CC/C(=N\O)C(C)(C)/[N+]([O-])=C/c1ccc(Br)cc1	-4.93%
CCN(C(=O)CN1CCN(Cc2ccccc2)CC1)c1c(N)n(Cc2ccccc2)c(=O)[nH]c1=O	-5.19%
O=c1oc(-c2ccccc2NS(=O)(=O)c2ccc(Cl)cc2)nc2ccccc12	10.9%
CN(C)c1ccnc(Oc2ccc(F)cc2)c1C#N	0.732%
Cc1cccc(N2CCN(C(=O)/C=C/c3ccco3)CC2)c1C	-1.19%
CCCCCCC(=O)Nc1nc(C)c(-c2csc(Nc3cccc(OC)c3)n2)s1	17.7%
CCOc1ccc2nc(/N=C/c3nc(-c4ccccc4)oc3O)sc2c1	37% (active)
COc1cccc2sc(NNC(=O)c3nc4ccccc4s3)nc12	36.6% (active)
Cc1ccc(C(=O)Nc2c(C#N)c(C)c(C)n2Cc2ccccc2)cc1	-7.87%
CN(C)c1ccc(-n2cccc2/C=N/n2cnnc2)cc1	-0.713%
Cc1ccc(Cc2cnc(NC(=O)/C(C#N)=C/c3ccc(-c4cccc([N+](=O)[O-])c4)o3)s2)cc1	51.2% (active)
O=C(CNC(=O)c1ccc2ccccc2c1)Nc1ncccc1O	6.33%
COc1ccc(OC)c(C(=O)c2coc3ccc(OC)cc23)c1	-4.74%
C=C1c2cccc(OC)c2O[C@H](C(=O)OCC)[C@@H]1CCCCCC	52.4% (active)
COC(=O)c1cc(Oc2ccc(S(=O)(=O)N3CCOCC3)cc2[N+](=O)[O-])cc(C(=O)OC)c1	1.67%
COc1ccc(C2=NN(C(=O)CSc3nc(=O)n4ccc(C)cc4n3)C(c3ccc(C)cc3)C2)cc1 (stereo not given)	36.1% (active)

Compound	inhibition
COc1cc(C)c(C(C)C)cc1S(=O)(=O)n1ccnc1	-1.45%
CCCCc1ccc(S(=O)(=O)NC(=O)C2(C)CCN2C(=O)c2c(C)noc2C)cc1 (stereo not given)	-0.915%
COC(=O)c1c(NC(=O)COc2ccc(Cl)cc2Cl)sc2c1CC(C)(C)NC2(C)C	-5.59%
O=C(CC(NS(=O)(=O)c1ccc(Cl)cc1)c1ccco1)NC1CCCC1 (stereo not given)	1.19%
CCC(C)N(C(=O)COC(=O)C1C(C(=O)OC)=C(C)NC(C)=C1C(=O)OC)C1CCS(=O)(=O)C1 (stereo not given)	1.18%
CN1CCN(C(=O)/C(=C\c2ccc3c(c2)OCO3)NC(=O)c2cccs2)CC1	-6.87%
CC(C)COC(=O)c1ccc(NC(=O)C2C3C=CC(C3)C2C(=O)O)cc1 (stereo not given)	3.38%
COc1ccc2c(-c3ccccc3)cc(SCC(=O)N(C)C3CCS(=O)(=O)C3)nc2c1 (stereo not given)	-1.73%
Cc1ccc(-n2c(SCC(=O)N/N=C/C=C/c3ccccc3[N+](=O)[O-])nc3ccccc3c2=O)cc1	35.1% (active)
CC(=O)Nc1ccc(SCC(=O)Nc2ccccc2Oc2ccccc2)cc1	-2.74%
CCOc1ccc(CCN2C(=S)N([C@@H](CC(C)C)CN3CCC[C@@H]3CN3C(=S)NC[C@@H]3Cc3ccc(O)cc3)C[C@@H]2CC(C)C)cc1	26.6%
O=C(Nc1ccc(S(=O)(=O)Nc2nccs2)cc1)c1cc(-c2ccncc2)nc2ccccc12	52.3% (active)
Cc1ccc(-c2cc(C(=O)N/N=C/C=C/c3ccco3)c3ccccc3n2)cc1C	53% (active)
COc1ccc(NC(=O)C2CCC(CNc3c(N4CCCCC4)c(=O)c3=O)CC2)c(OC)c1 (stereo not given)	1.77%
Cc1[nH]c(N)nc(=S)c1CCCNc1ccccc1	4.24%
O=C(N/N=C/c1ccccn1)c1cccc(NC(=O)c2ccc(Cl)cc2)c1	6.47%
Cc1ccc(C(=O)NNc2ncnc3ccccc23)cc1	-2.31%
CC(=O)c1ccc(N2C(=NC(=O)C(C)C)SC3CS(=O)(=O)CC32)cc1 (stereo not given)	-3.55%
CCCCC(=O)Nc1nc(C)c(-c2csc(Nc3ccc(Cl)cc3)n2)s1	20.5%
COc1ccc(C)cc1NC(=O)c1ccc(-c2ccc(C(C)=O)cc2)o1	-8.65%
Cc1nc(N2CCC(C)CC2)c2c(C)c(C(=O)Nc3cc(F)ccc3C)sc2n1	7.17%
CCCn1c(C)cc(-c2csc(NC(=O)CCc3nc4ccccc4c(=O)[nH]3)n2)c1C	47.6% (active)

Compound	inhibition
COc1ccc(-c2ccc(CN3C(C(C)C)C(=O)N(Cc4cn(CC5CCCCC5)nn4)CCS3(=O)=O)cc2)cn1 (stereo not given)	4.8%
COc1ccccc1CCNC(=O)C1CCN(C(=O)/C=C/c2ccccc2)CC1	1.36%
CC(C)CN1CCNC(=O)C1CC(=O)N(C)CC1CCOCC1 (stereo not given)	-2.31%
Cc1cccc(NC(=O)CSC(N)=O)c1C	-2.73%
C/C=C/C=C/C(=O)O	2.73%
C[C@H]([C@@H](O)[C@@H](O)[C@@H](C)C(C)(C)C)[C@H]1CC[C@H]2C3CC[C@H]4C[C@H](OS(=O)(=O)O)[C@@H](OS(=O)(=O)O)C[C@]4(C)[C@H]3CC[C@]12C (stereo not given in full)	11.9%
Cc1noc(C)c1NC(=O)Nc1ccc2c(c1)C(=O)N([C@H](C)CO)C[C@H](C)[C@@H](CN(C)C(=O)Nc1ccc(C(F)(F)F)cc1)O2	3.74%
O=C(NCC1CCCCC1)NCC1CCCCC1	2.72%
COc1cc(C2c3cc4c(cc3C(O)C3COC(=O)C23)OCO4)cc(OC)c1OC (stereo not given)	0.207%
COC(=O)c1sccc1NC(=O)CSc1ccccc1NS(=O)(=O)c1cc(Cl)ccc1Cl	8.33%
COc1cccc(/C=C/c2ccc3ccccc3n2)c1OC(C)=O	-5.51%
Cc1oc2c(C)c3oc(=O)c(CC(=O)N[C@@H](CC(C)C)C(=O)N[C@@H](Cc4ccccc4)C(=O)O)c(C)c3cc2c1C	35.9% (active)
CC12CN(Cc3ccccc3)CC(C)(CN(Cc3ccccc3)C1)C2=NO	-2.69%
CC(=O)c1ccc(Nc2nc(C(N)c3ccccc3Cl)cs2)cc1 (stereo not given)	-4.95%
CC(CCN1CCN=C1N(C)C)c1ccccc1 (stereo not given)	-0.906%
CC(C)C(=O)Nc1c2c(nn1-c1ccccc1)CSC2	-1.75%
COC(=O)c1ccc2nc(-c3ccc(C)cc3)c(Cc3ccc(OC)cc3C)n2c1	31.6% (active)
O=C1CCCN2N=C(SCC(=O)Nc3ccc(Br)cc3)SC2=N1	0%
C[C@@H]1CN([C@H](C)CO)C(=O)CCCn2nncc2CO[C@@H]1CN(C)S(=O)(=O)c1cccc(C#N)c1	4.94%
